Measured values published in PubChem BioAssay (Tox21).
“And” between values parts separate entries of the source, which are not always exact repeats. Equal entries are not always repeated. Results filed as inconclusive are left out. The source made the active and inactive calls. Unless noted, the call rests on the fitted dose curve; in most records, active means well fitted curve in the direction sought with a large enough effect in the repeat runs; inconclusive means weak or mixed curves; inactive means no such curve, though single readings can be large; an effect the other way counts as inactive or inconclusive.

Legend:
[1] = qHTS assay to identify small molecule antagonists of the thyroid receptor (TR) signaling pathway - cell viability counter screen (AID 743064); further: nearly all actives have a fitted effect of over 50% in size
Outline: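 Fluorescence from CellTiter-Fluor, added after 23.5 h exposure at 37 °C, reported viability of GH3.TRE-Luc cells co-treated with compound and 1 nM T3. Measured in the same wells as the luciferase TR readout.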

[2] = qHTS assay to identify small molecule antagonists of the thyroid receptor (TR) signaling pathway (AID 743065); further: nearly all actives have a fitted effect of over 55% in size
Outline: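 GH3.TRE-Luc rat pituitary cells carrying two TR response elements driving luciferase were plated for 4 h, given compound plus 1 nM T3 (final), and incubated 23.5 h at 37 C. ONE-Glo luminescence measured reporter inhibition; CellTiter-Fluor fluorescence tracked cytotoxicity.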

[3] = tested on: thyroid hormone receptor (rat, GH3 cells); assay: qHTS assay to identify small molecule agonists of the thyroid receptor (TR) signaling pathway (AID 743066; calls by dose curve)
[4] = molecular target: Estrogen receptor (Homo sapiens) (UniProt P03372); assay: qHTS assay to identify small molecule antagonists of the estrogen receptor alpha (ER-alpha) signaling pathway (AID 743069; active means well fitted curve in the direction sought with a large enough effect in the signal ratio in the repeat runs, not every such curve was filed as active; the % refers to the signal ratio)
Chain of Estrogen receptor (Homo sapiens) (P03372 whole entry, looked up): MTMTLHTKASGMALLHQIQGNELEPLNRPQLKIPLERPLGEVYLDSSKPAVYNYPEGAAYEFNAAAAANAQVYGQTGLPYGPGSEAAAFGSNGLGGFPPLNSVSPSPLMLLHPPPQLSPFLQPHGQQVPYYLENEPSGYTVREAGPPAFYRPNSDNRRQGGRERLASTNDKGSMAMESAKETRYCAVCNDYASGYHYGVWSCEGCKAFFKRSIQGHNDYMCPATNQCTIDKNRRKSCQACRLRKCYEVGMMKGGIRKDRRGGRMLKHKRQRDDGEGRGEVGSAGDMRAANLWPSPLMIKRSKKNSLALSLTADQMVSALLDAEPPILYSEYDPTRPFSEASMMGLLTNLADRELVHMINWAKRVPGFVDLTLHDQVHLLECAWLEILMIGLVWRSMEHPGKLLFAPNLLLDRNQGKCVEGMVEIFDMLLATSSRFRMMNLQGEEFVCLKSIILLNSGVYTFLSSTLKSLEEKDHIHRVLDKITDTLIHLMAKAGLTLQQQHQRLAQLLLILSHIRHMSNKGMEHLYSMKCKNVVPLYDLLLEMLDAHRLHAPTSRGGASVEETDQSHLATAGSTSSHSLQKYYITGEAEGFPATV
Outline: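 HEK293 cells stably carrying an ER-alpha-UAS-bla beta-lactamase reporter were pre-cultured overnight in 2% charcoal-stripped FBS medium. Test compounds in DMSO were added together with 17beta-estradiol for 18 hr at 37C. Read-out was fluorescence after 2 hr with LiveBLAzer B/G FRET substrate at room temperature.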

[5] = qHTS assay to identify small molecule antagonists of the estrogen receptor alpha (ER-alpha) signaling pathway - cell viability counter screen (AID 743074; calls by dose curve; further: nearly all actives have a fitted effect of over 45% in size)
[6] = molecular target: Estrogen receptor (Homo sapiens) (UniProt P03372); assay: qHTS assay to identify small molecule agonists of the estrogen receptor alpha (ER-alpha) signaling pathway (AID 743075; calls by dose curve)
[7] = molecular target: Estrogen receptor (Homo sapiens) (UniProt P03372); assay: qHTS assay to identify small molecule agonists of the estrogen receptor alpha (ER-alpha) signaling pathway using the BG1 cell line (AID 743079); settings: BG1Luc4E2 cells, ERE-luciferase agonist, 22 h; further: nearly all actives have a fitted effect of over 20% in size
[8] = qHTS assay to identify small molecule antagonists of the estrogen receptor alpha (ER-alpha) signaling pathway using the BG1 cell line (AID 743080; calls by dose curve;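 further: BG1 cells stimulated with 17beta-estradiol alongside compound; nearly all actives have a fitted effect of over 25% in size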)
Outline: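 Quantitative HTS on the Tox21 10K library: BG1 cells with endogenous ER-alpha and ERE-luciferase reporter, 17beta-estradiol stimulation, 21.5 h compound exposure, luminescence endpoint with parallel fluorescence cytotoxicity counter-read.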

[9] = qHTS assay to identify small molecule antagonists of the estrogen receptor alpha (ER-alpha) signaling pathway using the BG1 cell line - cell viability counter screen (AID 743081);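 further: compound given together with 17beta-estradiol as the ER stimulus; nearly all actives have a fitted effect of over 45% in size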
Aromatase (Homo sapiens) = Aromatase (Homo sapiens) (UniProt P11511); assay: qHTS assay to identify aromatase inhibitors (AID 743083); further: nearly all actives have a fitted effect of over 55% in size
Chain of Aromatase (Homo sapiens) (P11511 whole entry, looked up): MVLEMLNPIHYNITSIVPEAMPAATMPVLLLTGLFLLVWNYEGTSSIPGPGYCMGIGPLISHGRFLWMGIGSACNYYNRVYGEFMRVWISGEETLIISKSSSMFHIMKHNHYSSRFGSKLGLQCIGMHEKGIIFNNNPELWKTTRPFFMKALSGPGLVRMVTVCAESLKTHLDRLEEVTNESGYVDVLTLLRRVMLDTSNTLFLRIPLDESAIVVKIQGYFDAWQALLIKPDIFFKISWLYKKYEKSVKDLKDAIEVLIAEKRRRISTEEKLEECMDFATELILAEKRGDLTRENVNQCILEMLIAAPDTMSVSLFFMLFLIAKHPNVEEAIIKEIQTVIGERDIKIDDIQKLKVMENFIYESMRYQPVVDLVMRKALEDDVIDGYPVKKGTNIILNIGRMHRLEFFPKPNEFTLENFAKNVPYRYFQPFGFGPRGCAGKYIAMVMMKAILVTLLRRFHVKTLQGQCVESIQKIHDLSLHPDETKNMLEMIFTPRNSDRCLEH

[10] = qHTS assay to identify aromatase inhibitors - cell viability counter screen (AID 743084);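 further: cells stimulated with testosterone during compound exposure; nearly all actives have a fitted effect of over 55% in size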
[11] = molecular target: Aryl hydrocarbon receptor (Homo sapiens) (UniProt P35869); assay: qHTS assay to identify small molecule that activate the aryl hydrocarbon receptor (AhR) signaling pathway (AID 743085);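 further: HG2L7.5c1 human HepG2 liver cells with stably integrated DRE-driven firefly reporter; nearly all actives have a fitted effect of over 15% in size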
Chain of Aryl hydrocarbon receptor (Homo sapiens) (P35869 whole entry, looked up): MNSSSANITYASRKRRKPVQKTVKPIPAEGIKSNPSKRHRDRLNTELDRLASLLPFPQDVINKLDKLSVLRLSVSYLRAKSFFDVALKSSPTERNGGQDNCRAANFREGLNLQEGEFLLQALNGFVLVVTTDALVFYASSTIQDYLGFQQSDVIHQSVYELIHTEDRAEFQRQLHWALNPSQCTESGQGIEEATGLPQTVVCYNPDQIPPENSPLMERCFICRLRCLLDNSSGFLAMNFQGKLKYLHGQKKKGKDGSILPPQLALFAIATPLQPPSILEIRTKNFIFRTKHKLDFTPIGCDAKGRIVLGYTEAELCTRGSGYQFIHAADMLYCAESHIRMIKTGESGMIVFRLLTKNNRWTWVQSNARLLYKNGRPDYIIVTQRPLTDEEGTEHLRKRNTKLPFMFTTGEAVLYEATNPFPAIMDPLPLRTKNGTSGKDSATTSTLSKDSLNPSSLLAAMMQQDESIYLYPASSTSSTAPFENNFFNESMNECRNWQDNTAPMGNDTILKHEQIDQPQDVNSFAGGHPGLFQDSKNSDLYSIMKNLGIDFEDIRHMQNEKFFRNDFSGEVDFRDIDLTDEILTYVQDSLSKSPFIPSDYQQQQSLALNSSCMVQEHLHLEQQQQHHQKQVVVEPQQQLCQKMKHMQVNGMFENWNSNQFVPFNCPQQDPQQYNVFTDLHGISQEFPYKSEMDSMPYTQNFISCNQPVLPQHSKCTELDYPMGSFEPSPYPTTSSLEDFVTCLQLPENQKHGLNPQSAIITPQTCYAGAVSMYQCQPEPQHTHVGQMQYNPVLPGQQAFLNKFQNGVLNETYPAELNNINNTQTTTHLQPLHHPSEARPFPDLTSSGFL
Outline: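 Cell line HG2L7.5c1 (human hepatoma, 20× DRE-luc). Plated, 5 h 37C, compound/DMSO added, 24 h 37C. CellTiter-Fluor 30 min 37C → fluorescence; then ONE-Glo 30 min RT → luminescence.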

[12] = qHTS assay to identify small molecule that activate the aryl hydrocarbon receptor (AhR) signaling pathway - cell viability counter screen (AID 743086);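 further: HepG2 liver cells carrying the AhR DRE luciferase reporter; nearly all actives have a fitted effect of over 45% in size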
Outline: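 HepG2-AhR-luc (HG2L7.5c1) cells, 4000/well, were preincubated 5 h at 37C, exposed to compound in qHTS format for 24 hr at 37C, then given CellTiter-Fluor for 30 min; viability was read as fluorescence in the reporter wells.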

[13] = molecular target: Peroxisome proliferator-activated receptor gamma (Homo sapiens) (UniProt P37231); assay: qHTS assay to identify small molecule agonists of the peroxisome proliferator-activated receptor gamma (PPARg) signaling pathway (AID 743094; active means well fitted activation curve with a large enough effect in the signal ratio in the repeat runs, not every such curve was filed as active; the % refers to the signal ratio)
Chain of Peroxisome proliferator-activated receptor gamma (Homo sapiens) (P37231 whole entry, looked up): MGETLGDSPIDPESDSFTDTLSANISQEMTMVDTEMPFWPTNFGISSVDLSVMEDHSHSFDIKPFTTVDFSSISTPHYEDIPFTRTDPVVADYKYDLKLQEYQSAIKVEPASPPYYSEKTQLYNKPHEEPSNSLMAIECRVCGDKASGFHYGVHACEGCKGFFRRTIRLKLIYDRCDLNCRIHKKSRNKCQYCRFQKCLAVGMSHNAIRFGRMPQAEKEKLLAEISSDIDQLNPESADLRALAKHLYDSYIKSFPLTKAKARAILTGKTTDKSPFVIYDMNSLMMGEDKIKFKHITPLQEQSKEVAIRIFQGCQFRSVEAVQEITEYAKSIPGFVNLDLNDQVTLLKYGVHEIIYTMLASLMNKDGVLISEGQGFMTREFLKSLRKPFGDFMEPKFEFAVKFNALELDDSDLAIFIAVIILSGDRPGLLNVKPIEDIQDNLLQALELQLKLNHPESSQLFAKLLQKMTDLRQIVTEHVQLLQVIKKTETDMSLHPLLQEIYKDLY
Outline: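 Following 5 h plating at 37C, PPARg-bla HEK293H cells receive compound or DMSO for 17 h; fluorescence intensity is recorded after LiveBLAzer B/G loading for 1 h at room temperature.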

[14] = molecular target: Peroxisome proliferator-activated receptor gamma (Homo sapiens) (UniProt P37231); assay: qHTS assay to identify small molecule antagonists of the peroxisome proliferator-activated receptor gamma (PPARg) signaling pathway (AID 743191; calls by dose curve; further: nearly all actives have a fitted effect of over 30% in size)
Outline: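 GeneBLAzer PPARg UAS-bla HEK293H cells carrying a UAS-driven beta-lactamase reporter were plated at 3000 cells/well, preincubated 5 h at 37C, then given compound for 17 h at 37C; LiveBLAzer B/G FRET substrate was read after 1 h at room temperature.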

[15] = qHTS assay to identify small molecule antagonists of the peroxisome proliferator-activated receptor gamma (PPARg) signaling pathway - cell viability counter screen (AID 743194); settings: Potency: co-treated with 50 nM rosiglitazone; further: nearly all actives have a fitted effect of over 55% in size
Outline: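 PPARg-UAS-bla HEK293H cells were plated, rested 5 h at 37 C, then treated with compounds plus rosiglitazone (50 nM final) for 17 h at 37 C; viability was then read by CellTiter-Glo luminescence after 30 min at room temperature.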

[16] = qHTS assay for small molecule agonists of the antioxidant response element (ARE) signaling pathway (AID 743202; active means well fitted activation curve with a large enough effect in the signal ratio in the repeat runs, not every such curve was filed as active; the % refers to the signal ratio)
Outline: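 Read-out: LiveBLAzer B/G FRET substrate fluorescence after 2 h at room temperature, following 16 h compound treatment at 37 C of HepG2 cells carrying an ARE-driven beta-lactamase reporter.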

[17] = qHTS assay for small molecule activators of the heat shock response signaling pathway (AID 743210; active means well fitted activation curve with a large enough effect in the signal ratio in the repeat runs, with a control signal flat, not every such curve was filed as active; the % refers to the signal ratio)
Outline: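 HSE-bla HeLa cells (beta-lactamase reporter under heat shock response elements) were exposed to compounds for 5 h at 37 C, then loaded with LiveBLAzer B/G FRET substrate for 2.5 h at room temperature before fluorescence reading.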

[18] = qHTS assay for small molecule agonists of the antioxidant response element (ARE) signaling pathway - cell viability counter screen (AID 743203; calls by dose curve; further: nearly all actives have a fitted effect of over 55% in size)
Outline: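 Compounds in DMSO were pinned onto ARE-bla HepG2 cells plated 5 hrs earlier at 2,000 cells/well. Sixteen hours later at 37C/5% CO2, CellTiter-Glo was added and luminescence measured after 30 min at room temperature.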

[19] = qHTS assay for small molecule activators of the heat shock response signaling pathway - cell viability counter screen (AID 743209); further: nearly all actives have a fitted effect of over 50% in size
Outline: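 Counter screen for cytotoxicity in HeLa HSE-bla reporter cells. Treatment was 5 h at 37 C; viability was detected by luminescent ATP assay (CellTiter-Glo) in the same wells as the beta-lactamase read.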
On the % scale 0 is the no-effect control and ±100 the full control effect.

[O]=[Cd]
inactive: Potency [1] | Potency [2] | Potency [3] | Potency [4] | outcome [5] | Potency [6] | activation ([7]; at 70.3 µM (top of the series)) -13.8% and 18.3% | Potency [8] | Potency [9] | Potency (Aromatase (Homo sapiens)) | Potency [10] | Potency [11] | outcome [12] | outcome [13] | Potency [14] | Potency [15] | Potency [16] | outcome [17]

CCOP(=O)(N=C1SCCS1)OCC
inactive: Potency [1] | Potency [2] | Potency [3] | Potency [4] | outcome [5] | Potency [6] | activation ([7]; at 70.3 µM (top of the series)) -3.11% | Potency [8] | Potency [9] | Potency (Aromatase (Homo sapiens)) | Potency [10] | Potency [11] | outcome [12] | outcome [13] | Potency [14] | Potency [16] | Potency [18] | Potency [19] | outcome [17]

CCC(=O)c1ccccc1
inactive: Potency [1] | Potency [2] | Potency [3] | Potency [4] | outcome [5] | Potency [6] | activation ([7]; at 70.3 µM (top of the series)) -1.07% | Potency [8] | Potency [9] | Potency (Aromatase (Homo sapiens)) | Potency [10] | Potency [11] | outcome [12] | Potency [15] | Potency [16] | Potency [18] | Potency [19] | outcome [17]

O=C(O)c1cccc(Cl)c1
inactive: Potency [1] | Potency [2] | Potency [3] | Potency [4] | outcome [5] | Potency [6] | activation ([7]; at 70.3 µM (top of the series)) 2.91% | Potency [8] | Potency [9] | Potency (Aromatase (Homo sapiens)) | Potency [10] | Potency [11] | outcome [12] | outcome [13] | Potency [14] | Potency [15] | Potency [18] | Potency [19] | outcome [17]

[Cl][Sn]([Cl])([Cl])[Cl]
inactive: Potency [1] | Potency [2] | Potency [3] | Potency [4] | outcome [5] | Potency [6] | activation ([7]; at 95 µM (top of the series)) -3.53% | Potency [8] | Potency [9] | Potency (Aromatase (Homo sapiens)) | Potency [10] | Potency [11] | outcome [12] | outcome [13] | Potency [15] | Potency [16] | Potency [18] | Potency [19] | outcome [17]

C=CC1CC=CCC1 (stereo unspecified)
inactive: Potency [1] | Potency [2] | Potency [3] | Potency [4] | outcome [5] | Potency [6] | activation ([7]; at 70.3 µM (top of the series)) 11% | Potency [8] | Potency [9] | Potency (Aromatase (Homo sapiens)) | Potency [10] | outcome [12] | outcome [13] | Potency [14] | Potency [15] | Potency [16] | Potency [19] | outcome [17]

CCC1(c2ccccc2)C(=O)NC(=O)NC1=O
inactive: Potency [1] | Potency [2] | Potency [3] | Potency [4] | outcome [5] | Potency [6] | activation ([7]; at 70.3 µM (top of the series)) -1.3% | activation ([7]; at 95 µM (top of the series)) -10.3% | Potency [8] | Potency [9] | Potency (Aromatase (Homo sapiens)) | Potency [10] | Potency [11] | outcome [12] | outcome [13] | Potency [14] | Potency [15] | Potency [16] | Potency [18] | Potency [19]
